Experiment [1] can be described thus: Nuclear factor erythroid 2-related factor 2/antioxidant responsive element (Nrf2/ARE) small molecule agonists: qHTS cell viability counter screen in human keratinocytes (AID 1919968; active = well fitted curve in the direction sought with a large enough effect in the repeat runs; an effect the other way counts as inactive or inconclusive; note: nearly all actives have a fitted effect of over 55% in size; note: potency is the fitted concentration of half-maximal effect). In outline: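 Stably transfected HaCaT (KeratinoSens), 1,500/well. Test agents in DMSO were applied for 23 h, 37 C/5% CO2. CellTiter-Fluor was incubated 1 h before the fluorescence read.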
Background: qHTS replaces the single test concentration by a dilution series.

The nature of experiment [2]: Nuclear factor erythroid 2-related factor 2/antioxidant responsive element (Nrf2/ARE) small molecule agonists: luciferase reporter gene qHTS assay in human keratinocytes (AID 1919969). Note: nearly all actives have a fitted effect of over 35% in size. Background: A reporter such as luciferase makes a cellular process visible.
The target of experiment [3] is KiSS-1 receptor (Homo sapiens) (UniProt Q969F8). Nature of the experiment: Human kisspeptin (KISS1R) small molecule agonists, calcium flux assay in KISS1R-HEK293 cells (AID 1920064; active = well fitted curve in the direction sought with a large enough effect in the repeat runs; an effect the other way counts as inactive or inconclusive). In outline: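 After overnight (18 h) culture at 37 C/5% CO2, human KISS1R-HEK293 cells received calcium dye for 1 h, then test compound; emission at 540 nm (excitation 480 nm) was tracked for 3 min.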
A general note: Calcium flux is commonly read through the fluorescence of an indicator in the cells.

Experiment [4] can be described thus: G protein-coupled receptor (GPCR) small molecule agonists, calcium flux assay: HEK293 wild type cell line counter screen (AID 1920065). In outline: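 Following 18 h incubation at 37 C/5% CO2, plates got calcium dye for 1 h; compounds, ATP or DMSO were then pinned in and fluorescence followed kinetically (480/540 nm).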
Experiment [5] is described as follows: p53 small molecule agonists, cell-based qHTS assay with human liver microsomes (AID 1963577).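 Note: p53 response element beta-lactamase reporter cells with liver microsomes plus NADPH.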 In outline:
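HLM-supplemented p53RE-bla reporter assay: 16 h compound exposure at 37 C, microsomes and NADPH each 0.5 mg/mL final, read by fluorescence intensity.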

Experiment [6] in a line: p53 small molecule agonists, cell-based qHTS assay with rat liver microsomes (AID 1963578). In outline:
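Quantitative HTS of the Tox21 10K library: p53RE-bla cells, rat liver microsomes plus NADPH at 0.5 mg/mL final each, 16 h at 37 C, beta-lactamase fluorescence detection.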

Experiment [7] can be described thus: p53 small molecule agonists, cell-based qHTS assay with human liver microsomes: qHTS cell viability counter screen (AID 1963579). Note: nearly all actives have a fitted effect of over 45% in size. In outline: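 Viability of p53RE-bla cells is measured as CellTiter-Glo luminescence following a 16 h, 37 C incubation with compound, liver microsomes from human donors and NADPH.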
Experiment [8] in a line: p53 small molecule agonists, cell-based qHTS assay with rat liver microsomes: qHTS cell viability counter screen (AID 1963580). Note: nearly all actives have a fitted effect of over 45% in size. In outline:
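Cytotoxicity counter screen: intracellular ATP read by CellTiter-Glo luminescence in the p53 reporter wells. HCT-116 p53RE-bla cells were treated for 16 h at 37 C alongside rat liver microsomes and NADPH, each 0.5 mg/mL final.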

Experiment [9] can be described thus: p53 small molecule agonists, cell-based qHTS assay: qHTS cell viability counter screen (AID 1963581). Note: nearly all actives have a fitted effect of over 45% in size. In outline:
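qHTS counter screen: 16 h compound exposure at 37 C of p53RE-bla HCT-116 cells (4,000 per well, seeded 5 h prior), cell viability by ATP luminescence.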

Experiment [10] can be described thus: p53 small molecule agonists, cell-based qHTS assay (AID 1963582; active = well fitted activation curve with a large enough effect in the signal ratio in the repeat runs, not every such curve was filed as active; the % refers to the signal ratio). In outline:
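Measured: fluorescence from cleaved LiveBLAzer substrate. System: p53RE-bla cells, 16 h compound treatment at 37 C, 2 h substrate step at room temperature.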

Experiment [11] is described as follows: cAMP Responsive Elements (CRE) small molecule agonists, cell-based qHTS assay (AID 1963590). In outline:
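Test agents in DMSO were incubated 3 h at 37 C/5% CO2 with CRE-bla HEK 293T cells seeded 18 h earlier; LiveBLAzer B/G FRET substrate was added and read after 2 h at room temperature.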

Experiment [12] in a line: cAMP Responsive Elements (CRE) small molecule antagonists, cell-based qHTS assay (AID 1963591; active = well fitted inhibition curve with a large enough effect in the signal ratio in the repeat runs, not every such curve was filed as active; the % refers to the signal ratio). In outline: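 Reporter line CRE-bla HEK 293T in dialyzed-FBS DMEM; cells preincubated 18 h, treated 3 h with compound plus NKH477 (0.25 uM final); LiveBLAzer FRET, 2 h RT.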
For experiment [13], the target named is Beta-2 adrenergic receptor (Homo sapiens) (UniProt P07550). The experiment can be described thus: Adrenergic beta2 receptor (ADRB2) small molecule antagonists, cell-based qHTS assay (AID 1963592). Note: series mostly up to about 92 µM; nearly all actives have a fitted effect of over 50% in size. In outline:
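Assay format: CHO-ADRB2 cells, 18-20hr seeding at 37C/5% CO2, then compound plus 1nM isoproterenol agonist mix for 0.5hr RT. Homogeneous time-resolved fluorescence cAMP detection after 1hr, expressed as 665/615 nm ratio.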

Experiment [14] addresses D(2) dopamine receptor (Homo sapiens) (UniProt P14416). The experiment can be described thus: Dopamine D2 receptor (DRD2) small molecule agonists, cell-based qHTS assay (AID 1963594). Note: nearly all actives have a fitted effect of over 35% in size. In outline: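 cAMP accumulation in DRD2-HEK293 cells measured by HTRF after 1 h detection; compounds added 10 min before NKH477 (200nM […]) forskolin-analogue stimulation, 30 min at room temperature, with Ro20-1724 present at 0.1 mM final.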

The target is the same in experiment [15]. Nature of the experiment: Dopamine D2 receptor (DRD2) small molecule antagonists, cell-based qHTS assay (AID 1963595; active = well fitted inhibition curve with a large enough effect in the signal ratio in the repeat runs, with a control signal flat; the % refers to the signal ratio). In outline: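 Human DRD2 antagonist qHTS measuring cAMP by HTRF. The cells are exposed to compound for 10 min, then to NKH477 (200 nM) and quinpirole (12 nM) for 30 min at RT, with Ro20-1724 (0.1 mM) present throughout.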
For experiment [16], the target named is 5-hydroxytryptamine receptor 2A (Homo sapiens) (UniProt P28223). Nature of the experiment: 5-hydroxytryptamine receptor 2A (HTR2A) small molecule agonists, cell-based qHTS assay (AID 1963587). Note: nearly all actives have a fitted effect of over 30% in size. In outline:
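Kinetic calcium-flux fluorescence (2 min, 1 sec intervals) after compound addition in agonist mode. HTR2A-CHO cells were cultured 18 h, then dye-loaded 1 h at 37 C.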

For experiment [17], the target named is Muscarinic acetylcholine receptor M1 (Homo sapiens) (UniProt P11229). The experiment can be described thus: Cholinergic receptor muscarinic 1 (CHRM1) small molecule antagonists, cell-based qHTS assay (AID 1963588). Note: nearly all actives have a fitted effect of over 40% in size. In outline:
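Compounds were tested at 15 concentrations in three independent runs. Dye-loaded CHRM1-CHO cells were exposed 5 min at room temperature before stimulation by acetylcholine added at 50nM. Intracellular calcium was read kinetically on FDSS for 3 min.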

Experiment [18] shares this target. Nature of the experiment: Cholinergic receptor muscarinic 1 (CHRM1) small molecule agonists, cell-based qHTS assay (AID 1963589). Note: nearly all actives have a fitted effect of over 35% in size. In outline: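 Kinetic fluorescence (1 s intervals) of calcium-sensitive dye in human M1 CHO cells after compound addition; cells pre-incubated 18 h at 37 C/5% CO2 and dye-loaded 1 h.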
The target of experiment [19] is 5-hydroxytryptamine receptor 2A (Homo sapiens) (UniProt P28223). Nature of the experiment: 5-hydroxytryptamine receptor 2A (HTR2A) small molecule antagonists, cell-based qHTS assay (AID 1963586). Note: nearly all actives have a fitted effect of over 45% in size. In outline:
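CHO cells stably expressing human HTR2A were plated for 18 h at 37 C, then loaded with calcium dye for 1 h. Compounds were preincubated 5 min at room temperature before DOI (4 nM solution) was added. Kinetic fluorescence was read for 3 min.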

Molecules are shown by their SMILES. Unmarked numbers belong to inactive results. Records with an inconclusive call do not appear. Active and inactive are the calls of the source. Unless noted, calls come from the whole dose curve.
% is set by controls: 0 for no effect and ±100 for the full control effect.

Muscarinic acetylcholine receptor M1 (Homo sapiens), sequence (P11229 whole entry, looked up): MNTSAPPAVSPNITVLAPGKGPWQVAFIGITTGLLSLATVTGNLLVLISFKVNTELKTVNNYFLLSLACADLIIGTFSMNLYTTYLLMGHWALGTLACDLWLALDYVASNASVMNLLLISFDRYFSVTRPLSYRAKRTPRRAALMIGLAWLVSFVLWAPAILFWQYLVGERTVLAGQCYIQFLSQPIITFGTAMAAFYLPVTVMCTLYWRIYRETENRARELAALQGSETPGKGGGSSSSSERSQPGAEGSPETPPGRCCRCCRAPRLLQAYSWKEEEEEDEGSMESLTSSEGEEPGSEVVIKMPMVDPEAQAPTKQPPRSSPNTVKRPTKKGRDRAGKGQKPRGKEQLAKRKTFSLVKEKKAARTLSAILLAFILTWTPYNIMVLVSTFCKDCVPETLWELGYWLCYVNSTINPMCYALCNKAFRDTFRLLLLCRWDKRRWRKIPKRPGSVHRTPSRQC
5-hydroxytryptamine receptor 2A (Homo sapiens), sequence (P28223 whole entry, looked up): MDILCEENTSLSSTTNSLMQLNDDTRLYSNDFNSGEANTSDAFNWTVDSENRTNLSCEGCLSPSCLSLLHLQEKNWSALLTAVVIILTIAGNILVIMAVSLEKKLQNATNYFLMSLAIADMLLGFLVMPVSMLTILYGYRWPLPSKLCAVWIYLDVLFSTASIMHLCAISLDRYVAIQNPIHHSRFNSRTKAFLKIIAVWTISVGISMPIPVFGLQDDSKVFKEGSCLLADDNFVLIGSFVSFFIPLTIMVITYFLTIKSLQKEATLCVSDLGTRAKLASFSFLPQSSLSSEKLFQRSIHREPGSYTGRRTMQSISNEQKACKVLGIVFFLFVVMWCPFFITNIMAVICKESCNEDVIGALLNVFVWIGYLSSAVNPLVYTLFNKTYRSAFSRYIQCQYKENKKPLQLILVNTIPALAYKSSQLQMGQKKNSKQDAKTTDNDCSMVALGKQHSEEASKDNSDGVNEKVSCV
Beta-2 adrenergic receptor (Homo sapiens), sequence (P07550 whole entry, looked up): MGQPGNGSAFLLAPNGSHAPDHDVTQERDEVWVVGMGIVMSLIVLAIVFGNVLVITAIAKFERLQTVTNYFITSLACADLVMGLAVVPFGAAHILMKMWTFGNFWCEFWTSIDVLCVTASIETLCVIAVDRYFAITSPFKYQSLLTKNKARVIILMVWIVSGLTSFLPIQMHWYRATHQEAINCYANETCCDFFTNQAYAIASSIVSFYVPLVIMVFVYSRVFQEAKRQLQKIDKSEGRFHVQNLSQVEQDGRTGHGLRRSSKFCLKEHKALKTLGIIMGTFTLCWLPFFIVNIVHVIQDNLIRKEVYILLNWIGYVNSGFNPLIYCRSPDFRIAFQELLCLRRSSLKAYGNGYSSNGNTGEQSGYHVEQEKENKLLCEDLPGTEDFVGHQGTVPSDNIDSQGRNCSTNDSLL
D(2) dopamine receptor (Homo sapiens), sequence (P14416 whole entry, looked up): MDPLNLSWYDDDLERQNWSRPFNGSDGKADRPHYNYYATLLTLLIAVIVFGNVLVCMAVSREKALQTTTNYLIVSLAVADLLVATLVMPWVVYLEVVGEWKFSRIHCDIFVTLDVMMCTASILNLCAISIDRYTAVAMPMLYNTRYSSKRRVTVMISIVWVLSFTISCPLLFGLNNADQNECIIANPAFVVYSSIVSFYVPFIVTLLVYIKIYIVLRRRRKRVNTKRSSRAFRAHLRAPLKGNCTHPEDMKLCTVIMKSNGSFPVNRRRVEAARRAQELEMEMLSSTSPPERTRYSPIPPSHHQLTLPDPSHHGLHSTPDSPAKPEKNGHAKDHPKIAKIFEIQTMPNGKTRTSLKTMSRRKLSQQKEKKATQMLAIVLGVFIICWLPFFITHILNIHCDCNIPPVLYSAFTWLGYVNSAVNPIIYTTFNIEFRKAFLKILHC
KiSS-1 receptor (Homo sapiens), sequence (Q969F8 whole entry, looked up): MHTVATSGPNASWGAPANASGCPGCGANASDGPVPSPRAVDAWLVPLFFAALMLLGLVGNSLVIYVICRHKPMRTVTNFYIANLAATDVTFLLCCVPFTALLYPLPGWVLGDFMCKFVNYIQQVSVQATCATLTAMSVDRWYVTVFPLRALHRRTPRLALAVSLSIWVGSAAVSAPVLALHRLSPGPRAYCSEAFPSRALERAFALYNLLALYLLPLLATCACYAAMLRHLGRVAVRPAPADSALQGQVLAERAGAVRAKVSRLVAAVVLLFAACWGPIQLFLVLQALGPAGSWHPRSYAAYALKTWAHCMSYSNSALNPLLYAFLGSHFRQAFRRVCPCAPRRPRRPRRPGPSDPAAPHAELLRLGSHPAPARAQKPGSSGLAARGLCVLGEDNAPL

As for `NCC(=O)O`, the activity change, negative = cytotoxicity in [1] was -4.41% [at 19 µM]; in experiment [7], -11.7% [at 13.5 µM]; in experiment [8] it was -0.16% [at 13.5 µM]; in [9], -0.356% [at 13.5 µM]. Besides, in experiment [2], the activity, positive = activation is -0.375% [at 19 µM]. In addition, the activation is -0.57% [at 15.8 µM] in experiment [3]; -1.52% [at 11.8 µM] in [4]; 0.573% [at 13.5 µM] in [5]; 1.19% [at 13.6 µM] in experiment [6]; 0.144% [at 13.5 µM] in experiment [10]; -1.05% [at 19 µM] in experiment [11]. In addition, in experiment [14], the activation was 4.26% [at 19 µM]. In addition, the activity change, negative = inhibition in [12] is 4.57% [at 18.9 µM]; in experiment [13], -10.5% [at 19 µM]; in experiment [15] it was -7.27% [at 18.9 µM].
`CCCCCCCCCCCCCCCC[N+](C)(C)CCN(Cc1ccc(OC)cc1)c1ncccn1`: in experiment [1], the Potency is 26.6 µM (active). The Potency entry in experiment [2], in [5], in experiment [6], in experiment [7], in experiment [8] and in [9] was “inactive” each time. In addition, the Potency result in experiment [10], in [16], in experiment [17], in experiment [18], in experiment [13] and in experiment [14] was “inactive” each time. Also, the result in [3] and in [4] was inactive.
`Clc1cc(Cl)cc(Cl)c1`: the Potency result in [1], in experiment [2], in experiment [5], in experiment [6], in experiment [7] and in experiment [8] was “inactive” in each case. For the same compound, the Potency result in experiment [9], in experiment [10], in experiment [16], in [17], in experiment [18] and in [11] was “inactive” in each case. The Potency result in [12], in experiment [13], in experiment [14] and in experiment [15] was “inactive” each time. The result in experiment [3] and in experiment [4] was inactive.
`Cc1nc(C2CCCCC2)c(-c2ccc(S(N)(=O)=O)c(F)c2)o1`: the Potency entry in experiment [1], in [2], in experiment [5], in experiment [6], in [7] and in experiment [8] was “inactive” each time. Further, the Potency entry in [9], in [10], in experiment [16], in experiment [17], in [13] and in experiment [14] was “inactive” throughout. In experiment [15], the Potency entry was “inactive”. Further, the outcome in experiment [3] and in [4] was inactive.
With `COc1ncnc(NS(=O)(=O)c2ccc(N)cc2)c1OC`, the Potency entry in experiment [1], in experiment [2], in experiment [5], in experiment [6], in [7] and in experiment [8] was “inactive” throughout. Also, the Potency entry in [9], in [10], in experiment [12], in experiment [13], in [14] and in experiment [15] was “inactive” throughout. The outcome in experiment [3] and in experiment [4] was inactive.
For `CCCCCCCCCCCCCCCCCO`, the activity change, negative = cytotoxicity in [1] is 0.787% [at 19 µM]; in experiment [7], -0.024% [at 13.5 µM]; in [8] it was -2.14% [at 13.5 µM]; in [9], 17.8% [at 13.5 µM]. In addition, the activity, positive = activation in experiment [2] is -1.74% [at 19 µM]. The activation in experiment [3] was 3.41% [at 15.8 µM]; in experiment [4] it was -0.253% [at 11.8 µM]; in experiment [5], 4.84% [at 13.5 µM]; in [6], 1.18% [at 13.6 µM]; in experiment [10], -2.02% [at 13.5 µM]; in experiment [18], -0.0126% [at 15.8 µM]. In addition, the activation is -0.514% [at 19 µM] in [11] and 0.198% [at 19 µM] in experiment [14]. Further, in experiment [19], the activity, negative = inhibition is -18.1% [at 12.7 µM]. Further, the activity change, negative = inhibition in experiment [12] is 0.936% [at 18.9 µM]; in [13] it was -1.56% [at 19 µM]; in experiment [15] it was 6.26% [at 18.9 µM].
Consider `CC(=O)OC(C)c1ccccc1` (stereo unspecified), for which the Potency entry in experiment [1], in experiment [2], in [5], in experiment [6], in experiment [7] and in experiment [8] was “inactive” each time. Besides, the Potency result in experiment [9], in experiment [19], in experiment [16], in experiment [17], in experiment [18] and in experiment [11] was “inactive” each time. Also, the Potency result in experiment [13], in experiment [14] and in experiment [15] was “inactive” in each case. Moreover, the result in experiment [3] and in experiment [4] was inactive.
`CNC(=O)CN(CCN(CCN(CC(=O)[O-])CC(=O)NC)CC(=O)[O-])CC(=O)[O-].O.[Gd+3]`: the Potency result in experiment [1], in [2], in experiment [5], in experiment [6], in experiment [7] and in [8] was “inactive” in each case. Moreover, the Potency entry in experiment [9], in [10], in experiment [18], in experiment [11], in experiment [12] and in experiment [13] was “inactive” each time. Besides, the Potency result in [15] was “inactive”. Besides, the result in [3] and in [4] was inactive.

The record behind these values is PubChem BioAssay (Tox21).
